Drawing on PubChem BioAssay, this text covers inhibition for 15 compounds.

PEG-3, sequence (Q6IN02 whole entry, looked up): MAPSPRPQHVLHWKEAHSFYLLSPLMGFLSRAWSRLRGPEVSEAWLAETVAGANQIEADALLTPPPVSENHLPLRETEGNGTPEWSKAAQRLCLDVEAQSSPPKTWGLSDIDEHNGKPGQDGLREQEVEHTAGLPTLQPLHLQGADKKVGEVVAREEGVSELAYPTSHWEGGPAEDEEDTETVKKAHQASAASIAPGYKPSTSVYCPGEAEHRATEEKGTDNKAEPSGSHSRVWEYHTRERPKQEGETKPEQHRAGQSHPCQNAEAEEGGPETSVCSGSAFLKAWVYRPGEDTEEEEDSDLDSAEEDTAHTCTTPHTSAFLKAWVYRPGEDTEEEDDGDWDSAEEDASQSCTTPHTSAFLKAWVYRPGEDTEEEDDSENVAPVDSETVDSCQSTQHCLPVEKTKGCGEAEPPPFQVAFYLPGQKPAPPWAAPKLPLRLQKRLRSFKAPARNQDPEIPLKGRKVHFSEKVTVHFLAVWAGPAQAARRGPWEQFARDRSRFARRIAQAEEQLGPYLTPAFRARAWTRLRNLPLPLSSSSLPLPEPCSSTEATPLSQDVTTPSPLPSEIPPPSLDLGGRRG

The assay addresses PEG-3 (UniProt Q6IN02). Description: inhibition of PEG-3 promoter-driven reporter – cell-based, HeLa, luciferase, CREF/GAPDH counter-screen panel, dose response (AID 624167). The settings on record: CREF/GAPDH counter-screens; HeLa PEG-Prom luciferase reporter, overnight, run 2, dose range 1, at 100 µM (top of the series) unless noted. In general terms: Counterscreens check selectivity or assay interference.
In general, inhibition refers to the relative decrease from the control value, in per cent. For the compound `Cc1ccc2cccc(OCC(=O)Nc3cccc(S(=O)(=O)N4CCCC4)c3)c2n1`, the inhibition was determined as 97.2%.
For the compound `COc1cc(C=NO)nc(-c2ccccn2)c1`, the inhibition was 73.1%.
For the compound `CC1(C)C(=O)C=CC(=O)C(C)(C)C(=O)C=CC(=O)C(C)(C)C2=CC=C(O2)C(C)(C)C(=O)C=CC1=O`, the inhibition came to 98.9%.
Take `COc1cccc(NC(=O)Nc2cccc(C(=O)O)c2)c1`: the inhibition was determined as 81.3%.
In the case of `CN(C)CCNC(=O)c1sc2nc(-c3ccccc3)cc(C(F)(F)F)c2c1N`, the inhibition was found to be 102%.
The result for `Cc1ccc(N2CC(C(=O)Nc3nccs3)CC2=O)cc1Cl` (stereo not given) reads 63.6%; that for `COc1ccc(CC(N)c2csc(NC(=O)Nc3ccccc3C(C)(C)C)n2)cc1` (stereo not given), 98.5%.
Consider `CN(CC(=O)Nc1ccc(Cl)c(C(F)(F)F)c1)C(=O)c1cc(-c2ccncc2)nc2ccccc12`, for which the inhibition was found to be 98.9%.
As for `CCN1CCN(CCNC(=O)c2ccc(/C=C3\Sc4ccccc4N(Cc4ccccc4F)C3=O)cc2)CC1`, the inhibition was found to be 101%.
For `CN1CCN(CCNC(=O)c2ccc3nc(-c4ccc(F)cc4)c(-c4ccc(F)cc4)nc3c2)CC1`, the inhibition came out at 98.2%.
Take `COc1ccc(-c2cc(C(=O)N(C)Cc3cccc(OC)c3OC)c3ccccc3n2)cc1OC`: the inhibition amounted to 74.7%.
For `Cn1cc(CN2CCCC(C(=O)Nc3ccc(-c4cccc(F)c4)cc3)C2)cn1` (stereo not given), the inhibition was 102%.
Take `CC(=O)Nc1cccc(-c2ccnc3c2CC(C)(C(=O)Nc2cccc(OC(F)(F)F)c2)O3)c1` (stereo not given): the inhibition is 77.1%.
The result for `O=[N+]([O-])c1ccc(-c2nc(Nc3cccc(O)c3)c3ccccc3n2)cc1` reads 101%; that for `COc1ccc2c(c1)[nH]c1c(=O)n(/N=C/C3C(C)C=C(C)CC3C)c(=O)[nH]c12` (stereo not given), -83.6%.
